# Compound: C#CCNC(=O)CCSSCCC(=O)NCCc1ccc(C=O)c(C=O)c1
# Experiment: lysine labeling ratio R10:1 (500 µM / 50 µM probe), SILAC-ABPP in living cells; higher = lower intrinsic lysine reactivity toward the probe, active = 2 or less
# Conditions: HeLa; probe concentrations 500 vs 50 µM
# How it was run: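 Living SILAC light and heavy HeLa cells in PBS at room temperature were treated with an alkyne-tagged, disulfide-linked lysine probe at 50 µM or 500 µM, with forward and reverse label swaps. The mixed lysates were clicked to biotin-azide, digested with trypsin, captured on neutravidin, released with DTT, alkylated and run by LC-MS/MS on a TIMS-TOF Pro. R for each lysine is the filtered median high-probe/low-probe MS1 peptide ratio, taken again as the median over forward and reverse replicates. Any value above 20 is set to 20.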
# Chain of UniProt Q86XX4 (Q86XX4 whole entry): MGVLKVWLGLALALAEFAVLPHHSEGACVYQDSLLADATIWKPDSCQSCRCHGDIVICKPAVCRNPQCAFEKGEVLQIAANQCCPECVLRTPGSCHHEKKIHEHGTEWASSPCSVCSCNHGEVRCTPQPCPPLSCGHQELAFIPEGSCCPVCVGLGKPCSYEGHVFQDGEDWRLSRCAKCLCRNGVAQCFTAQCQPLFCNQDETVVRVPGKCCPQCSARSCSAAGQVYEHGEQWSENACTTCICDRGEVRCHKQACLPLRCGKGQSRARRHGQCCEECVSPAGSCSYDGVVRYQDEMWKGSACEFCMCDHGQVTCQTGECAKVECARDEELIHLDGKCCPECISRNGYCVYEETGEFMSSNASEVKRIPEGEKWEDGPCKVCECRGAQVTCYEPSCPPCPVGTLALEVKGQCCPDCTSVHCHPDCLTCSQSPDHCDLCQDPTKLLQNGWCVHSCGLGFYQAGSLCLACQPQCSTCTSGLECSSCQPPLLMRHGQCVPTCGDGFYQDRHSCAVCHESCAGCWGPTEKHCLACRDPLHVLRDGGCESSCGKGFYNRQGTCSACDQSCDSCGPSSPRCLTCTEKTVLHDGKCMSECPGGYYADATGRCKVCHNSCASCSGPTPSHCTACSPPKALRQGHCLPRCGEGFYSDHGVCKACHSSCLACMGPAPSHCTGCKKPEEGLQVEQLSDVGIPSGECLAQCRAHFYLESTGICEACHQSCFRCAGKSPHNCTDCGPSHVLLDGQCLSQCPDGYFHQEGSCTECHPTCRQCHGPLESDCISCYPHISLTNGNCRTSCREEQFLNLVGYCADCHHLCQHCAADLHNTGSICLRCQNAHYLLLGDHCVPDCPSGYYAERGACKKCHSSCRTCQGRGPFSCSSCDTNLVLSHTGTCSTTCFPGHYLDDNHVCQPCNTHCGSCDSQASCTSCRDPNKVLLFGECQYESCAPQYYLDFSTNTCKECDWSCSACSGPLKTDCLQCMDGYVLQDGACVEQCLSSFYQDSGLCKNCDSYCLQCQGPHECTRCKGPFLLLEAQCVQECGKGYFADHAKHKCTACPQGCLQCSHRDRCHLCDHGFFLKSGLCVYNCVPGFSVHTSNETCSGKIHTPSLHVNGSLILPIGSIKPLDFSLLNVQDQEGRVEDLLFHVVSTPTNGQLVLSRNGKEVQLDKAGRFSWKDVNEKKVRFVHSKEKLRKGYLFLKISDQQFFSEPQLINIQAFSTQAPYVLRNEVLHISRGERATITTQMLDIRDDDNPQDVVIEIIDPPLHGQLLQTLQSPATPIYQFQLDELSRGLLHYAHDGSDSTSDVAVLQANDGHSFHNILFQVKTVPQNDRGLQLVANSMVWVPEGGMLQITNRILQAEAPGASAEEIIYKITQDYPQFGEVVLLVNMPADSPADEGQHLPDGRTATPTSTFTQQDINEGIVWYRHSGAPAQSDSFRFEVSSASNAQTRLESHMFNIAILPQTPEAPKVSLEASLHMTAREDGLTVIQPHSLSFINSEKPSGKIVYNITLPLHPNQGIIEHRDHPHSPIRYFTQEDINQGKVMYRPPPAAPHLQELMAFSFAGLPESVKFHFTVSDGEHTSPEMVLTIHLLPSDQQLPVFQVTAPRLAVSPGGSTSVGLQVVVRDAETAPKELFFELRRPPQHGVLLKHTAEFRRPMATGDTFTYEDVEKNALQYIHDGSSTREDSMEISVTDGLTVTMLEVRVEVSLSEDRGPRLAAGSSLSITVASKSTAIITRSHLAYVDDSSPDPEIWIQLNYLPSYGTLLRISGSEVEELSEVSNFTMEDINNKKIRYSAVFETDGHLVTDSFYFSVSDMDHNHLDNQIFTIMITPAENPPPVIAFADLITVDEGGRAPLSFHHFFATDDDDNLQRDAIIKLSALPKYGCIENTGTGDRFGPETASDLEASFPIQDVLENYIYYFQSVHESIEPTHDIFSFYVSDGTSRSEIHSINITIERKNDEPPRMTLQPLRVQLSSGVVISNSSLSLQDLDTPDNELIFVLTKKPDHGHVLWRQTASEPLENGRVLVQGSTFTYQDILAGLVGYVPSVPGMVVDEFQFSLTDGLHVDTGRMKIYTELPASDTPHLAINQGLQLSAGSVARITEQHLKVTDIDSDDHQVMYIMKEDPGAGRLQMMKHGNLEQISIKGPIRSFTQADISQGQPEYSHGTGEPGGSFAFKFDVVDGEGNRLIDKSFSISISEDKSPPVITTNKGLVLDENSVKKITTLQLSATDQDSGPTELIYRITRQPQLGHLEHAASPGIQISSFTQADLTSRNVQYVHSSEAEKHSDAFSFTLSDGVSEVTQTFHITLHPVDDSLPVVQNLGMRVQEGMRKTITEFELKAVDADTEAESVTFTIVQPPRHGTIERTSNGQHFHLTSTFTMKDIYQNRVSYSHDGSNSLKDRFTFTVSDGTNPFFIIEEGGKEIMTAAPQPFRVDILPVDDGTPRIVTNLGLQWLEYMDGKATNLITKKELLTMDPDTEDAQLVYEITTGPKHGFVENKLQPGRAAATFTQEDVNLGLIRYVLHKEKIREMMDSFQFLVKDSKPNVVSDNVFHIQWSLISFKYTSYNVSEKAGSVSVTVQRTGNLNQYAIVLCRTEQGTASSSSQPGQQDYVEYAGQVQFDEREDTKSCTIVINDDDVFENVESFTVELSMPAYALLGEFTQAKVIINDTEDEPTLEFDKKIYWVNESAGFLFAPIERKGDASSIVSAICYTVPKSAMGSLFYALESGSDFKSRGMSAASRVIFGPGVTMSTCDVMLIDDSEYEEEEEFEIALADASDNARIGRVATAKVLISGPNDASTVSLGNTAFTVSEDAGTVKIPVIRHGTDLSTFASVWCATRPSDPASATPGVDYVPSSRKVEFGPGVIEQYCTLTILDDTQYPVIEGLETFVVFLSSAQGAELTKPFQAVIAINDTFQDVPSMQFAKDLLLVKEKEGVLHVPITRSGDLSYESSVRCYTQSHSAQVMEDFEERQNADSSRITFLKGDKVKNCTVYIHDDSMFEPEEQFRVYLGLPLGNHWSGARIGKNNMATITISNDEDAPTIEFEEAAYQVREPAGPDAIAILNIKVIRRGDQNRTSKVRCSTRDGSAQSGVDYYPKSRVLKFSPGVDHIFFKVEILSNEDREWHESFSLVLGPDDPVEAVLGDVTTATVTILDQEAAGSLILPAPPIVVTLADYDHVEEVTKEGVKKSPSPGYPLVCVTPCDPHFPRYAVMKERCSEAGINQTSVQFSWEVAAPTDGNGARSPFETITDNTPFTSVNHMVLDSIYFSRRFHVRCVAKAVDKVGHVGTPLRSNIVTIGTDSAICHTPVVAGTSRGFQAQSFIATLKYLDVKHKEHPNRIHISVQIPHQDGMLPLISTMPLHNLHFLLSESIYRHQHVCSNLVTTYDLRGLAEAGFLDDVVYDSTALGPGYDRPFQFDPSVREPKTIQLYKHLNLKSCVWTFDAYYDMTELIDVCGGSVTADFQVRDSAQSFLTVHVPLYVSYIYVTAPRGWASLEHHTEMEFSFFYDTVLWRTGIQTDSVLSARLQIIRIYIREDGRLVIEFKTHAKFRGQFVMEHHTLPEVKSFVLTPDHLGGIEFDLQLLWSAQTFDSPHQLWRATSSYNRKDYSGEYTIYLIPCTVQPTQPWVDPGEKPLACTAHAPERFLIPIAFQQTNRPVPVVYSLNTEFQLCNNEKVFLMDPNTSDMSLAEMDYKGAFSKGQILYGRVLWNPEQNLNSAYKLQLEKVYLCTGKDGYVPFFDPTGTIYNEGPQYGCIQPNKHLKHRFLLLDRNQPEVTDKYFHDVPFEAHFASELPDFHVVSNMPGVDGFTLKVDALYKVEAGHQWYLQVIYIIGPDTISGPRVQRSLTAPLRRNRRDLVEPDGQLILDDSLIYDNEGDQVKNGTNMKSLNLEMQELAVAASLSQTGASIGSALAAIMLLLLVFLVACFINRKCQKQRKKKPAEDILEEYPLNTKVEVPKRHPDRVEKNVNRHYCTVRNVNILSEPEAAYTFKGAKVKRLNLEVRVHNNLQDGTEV
# Chain of UniProt Q9Y624 (Q9Y624 whole entry, stated change not applied): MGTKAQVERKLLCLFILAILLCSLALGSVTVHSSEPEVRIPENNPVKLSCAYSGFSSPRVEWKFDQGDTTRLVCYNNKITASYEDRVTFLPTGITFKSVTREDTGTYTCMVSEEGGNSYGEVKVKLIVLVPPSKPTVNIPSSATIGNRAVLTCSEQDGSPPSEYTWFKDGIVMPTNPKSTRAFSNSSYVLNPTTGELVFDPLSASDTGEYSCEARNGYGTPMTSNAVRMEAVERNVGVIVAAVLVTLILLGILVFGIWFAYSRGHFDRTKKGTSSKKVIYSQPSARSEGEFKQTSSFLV
# Chain of UniProt P60842 (P60842 whole entry): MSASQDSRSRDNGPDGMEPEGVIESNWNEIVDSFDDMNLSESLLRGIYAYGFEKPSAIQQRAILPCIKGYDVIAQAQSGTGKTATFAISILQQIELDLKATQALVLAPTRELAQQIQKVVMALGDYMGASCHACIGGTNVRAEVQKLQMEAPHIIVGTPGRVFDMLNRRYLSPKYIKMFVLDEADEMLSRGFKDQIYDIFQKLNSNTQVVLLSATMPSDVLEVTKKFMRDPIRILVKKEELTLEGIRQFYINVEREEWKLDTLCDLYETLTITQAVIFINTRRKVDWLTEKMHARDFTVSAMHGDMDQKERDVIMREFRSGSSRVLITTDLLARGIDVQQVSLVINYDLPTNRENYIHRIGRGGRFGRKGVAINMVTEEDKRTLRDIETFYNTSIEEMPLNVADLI
# Chain of UniProt P37802 (P37802 whole entry): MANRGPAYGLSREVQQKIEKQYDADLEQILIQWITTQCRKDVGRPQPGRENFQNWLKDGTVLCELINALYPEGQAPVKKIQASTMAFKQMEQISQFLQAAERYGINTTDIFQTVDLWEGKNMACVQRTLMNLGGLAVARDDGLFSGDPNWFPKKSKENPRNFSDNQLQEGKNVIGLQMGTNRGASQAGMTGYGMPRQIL
# Chain of UniProt Q9UMX5 (Q9UMX5 whole entry): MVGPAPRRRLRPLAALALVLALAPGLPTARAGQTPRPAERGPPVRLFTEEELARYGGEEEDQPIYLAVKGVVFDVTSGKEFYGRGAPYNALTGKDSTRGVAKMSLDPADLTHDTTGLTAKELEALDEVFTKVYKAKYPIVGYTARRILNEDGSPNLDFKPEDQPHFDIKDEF
row,Target,lysine labeling ratio R10:1
1,HNRNPU (lysine site: K551) (UniProt Q00839),1.98 (active)
2,COL5A1 (lysine site: K57) (UniProt P20908),1.11 (active)
3,MSLN (lysine site: K307) (UniProt Q13421),1.74 (active)
4,FRAS1 (lysine site: K380) (UniProt Q86XX4),2.25 (inactive)
5,UniProt P60842 (lysine site: K54),1.77 (active)
6,CCT8 (lysine site: K440) (UniProt P50990),2.29 (inactive)
7,SLC25A11 (lysine site: K57) (UniProt Q02978),1.95 (active)
8,RPS3 (lysine site: K62) (UniProt P23396),3.22 (inactive)
9,SDCBP (lysine site: K124) (UniProt O00560),1.6 (active)
10,HSPA8 (lysine site: K319) (UniProt P11142),4.74 (inactive)
11,MET (lysine site: K595) (UniProt P08581),1.67 (active)
12,ALDOA (lysine site: K13) (UniProt P04075),8.82 (inactive)
13,LAMB1 (lysine site: K1708) (UniProt P07942),3.33 (inactive)
14,UniProt P62244 (lysine site: K32),4.35 (inactive)
15,NRP1 (lysine site: K407) (UniProt O14786),3.76 (inactive)
16,UniProt Q6NZI2 (lysine site: K137),3.08 (inactive)
17,TAGLN2 (lysine site: K156) (UniProt P37802),1.43 (active)
18,UniProt Q92729 (lysine site: K388),3.11 (inactive)
19,UniProt P09758 (lysine site: K231),4.22 (inactive)
20,ITGB1 (lysine site: K107) (UniProt P05556),1.41 (active)

row,Target,lysine labeling ratio R10:1
1,GPC1 (lysine site: K236) (UniProt P35052),3.17 (inactive)
2,F11R (lysine site: K78) (UniProt Q9Y624),3.33 (inactive)
3,NENF (lysine site: K136) (UniProt Q9UMX5),0.955 (active)
4,LDLR (lysine site: K518) (UniProt P01130),1.72 (active)
5,ANXA3 (lysine site: K154) (UniProt P12429),3.32 (inactive)
6,RPS3 (lysine site: K108) (UniProt P23396),4.95 (inactive)
7,RPL5 (lysine site: K242) (UniProt P46777),5.69 (inactive)
8,UniProt Q15149 (lysine site: K2350),4.82 (inactive)
9,PRDX1 (lysine site: K93) (UniProt Q06830),4.52 (inactive)
10,KIAA1549 (lysine site: K1195) (UniProt Q9HCM3),2.77 (inactive)
11,NECTIN3 (lysine site: K301) (UniProt Q9NQS3),1.83 (active)
12,UniProt P62333 (lysine site: K298),1.53 (active)
13,VDAC1 (lysine site: K61) (UniProt P21796),1.88 (active)
14,FRAS1 (lysine site: K3093) (UniProt Q86XX4),3.29 (inactive)
15,FRAS1 (lysine site: K3278) (UniProt Q86XX4),2.1 (inactive)
16,JUP (lysine site: K656) (UniProt P14923),0.972 (active)
17,SPTBN1 (lysine site: K997) (UniProt Q01082),2.87 (inactive)
18,PCMT1 (lysine site: K125) (UniProt P22061),1.38 (active)
19,PTGES2 (lysine site: K225) (UniProt Q9H7Z7),1.93 (active)
20,UniProt P83731 (lysine site: K97),1.9 (active)
